The supplement of paper PMC8728848
Many of the other results were omitted from the sample, so the strongest signals are more common in it than they were.

Assays:
Assay in all cases: glycan array binding signal (z-score within array); higher = stronger binding
Conditions in all cases: glycan notation: IUPAC condensed, linker removed
[1] = biological target: Fuc(a1-2)Gal(b1-3)GalNAc(b1-3)Gal(a1-4)Gal(b1-4)Glc
In short: (§1)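 Negative Z-scores can be read as non-binding. The Z-score is calculated within each array and then averaged across arrays of one protein sequence at different concentrations or buffers and across linkers. Arrays, 3228 in all, were curated from the Consortium for Functional Glycomics database and kept only where the protein sequence was available.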

[2] = biological target: Fuc(a1-2)Gal(b1-4)GlcNAc(b1-2)Man(a1-3)[Fuc(a1-2)Gal(b1-4)GlcNAc(b1-2)Man(a1-6)]Man(b1-4)GlcNAc(b1-4)[Fuc(a1-6)]GlcNAc
In short: as §1

[3] = biological target: Fuc(a1-2)Gal(b1-4)[Fuc(a1-3)]GlcNAc(b1-2)[Fuc(a1-2)Gal(b1-4)[Fuc(a1-3)]GlcNAc(b1-4)]Man(a1-3)[Fuc(a1-2)Gal(b1-4)[Fuc(a1-3)]GlcNAc(b1-2)Man(a1-6)]Man(b1-4)GlcNAc(b1-4)GlcNAc
In short: as §1

[4] = biological target: Fuc(a1-2)Gal(b1-4)[Fuc(a1-3)]GlcNAc(b1-3)Gal(b1-4)[Fuc(a1-3)]GlcNAc
In short: as §1

[5] = biological target: Fuc(a1-2)Gal6S(b1-4)Glc
In short: as §1

[6] = biological target: Fuc(a1-2)[Gal(a1-3)]Gal(b1-4)GlcNAc(b1-6)GalNAc
In short: as §1

[7] = biological target: Fuc(a1-2)[GalNAc(a1-3)]Gal(b1-3)GalNAc(a1-3)[Fuc(a1-2)]Gal(b1-4)GlcNAc
In short: as §1

[8] = biological target: Gal(a1-4)Gal(b1-4)GlcNAc(b1-2)Man(a1-3)[Gal(a1-4)Gal(b1-4)GlcNAc(b1-2)Man(a1-6)]Man(b1-4)GlcNAc(b1-4)GlcNAc
In short: as §1

[9] = biological target: Gal(b1-3)GlcNAc(b1-2)Man
In short: as §1

[10] = biological target: Gal(b1-3)GlcNAc(b1-2)Man(a1-3)[GlcNAc(b1-4)][Gal(b1-3)GlcNAc(b1-2)Man(a1-6)]Man(b1-4)GlcNAc(b1-4)GlcNAc
In short: as §1

[11] = biological target: Gal(b1-3)GlcNAc(b1-2)[Gal(b1-3)GlcNAc(b1-6)]Man(a1-6)[Gal(b1-3)GlcNAc(b1-2)Man(a1-3)]Man(b1-4)GlcNAc(b1-4)GlcNAc
In short: as §1

[12] = biological target: Gal(b1-3)GlcNAc(b1-3)Gal(b1-4)Glc
In short: as §1

[13] = biological target: Gal(b1-3)GlcNAc(b1-3)Gal(b1-4)GlcNAc
In short: as §1

[14] = biological target: Gal(b1-3)[Fuc(a1-4)]GlcNAc
In short: as §1

[15] = biological target: Gal(b1-4)GlcNAc(b1-2)Man(a1-3)[GlcNAc(b1-2)Man(a1-6)]Man(b1-4)GlcNAc(b1-4)GlcNAc
In short: as §1

[16] = biological target: Gal(b1-4)GlcNAc(b1-2)Man(a1-3)[GlcNAc(b1-4)][Gal(b1-4)GlcNAc(b1-2)Man(a1-6)]Man(b1-4)GlcNAc(b1-4)GlcNAc
In short: as §1

[17] = biological target: Gal(b1-4)GlcNAc(b1-2)Man(a1-3)[Man(a1-6)]Man(b1-4)GlcNAc(b1-4)GlcNAc
In short: as §1

[18] = biological target: Gal(b1-4)GlcNAc(b1-2)[Gal(b1-4)GlcNAc(b1-4)]Man(a1-3)[Gal(b1-4)GlcNAc(b1-2)[Gal(b1-4)GlcNAc(b1-6)]Man(a1-6)]Man(b1-4)GlcNAc(b1-4)GlcNAc
In short: as §1

[19] = biological target: Gal(b1-4)GlcNAc(b1-3)Gal(b1-4)GlcNAc(b1-2)[Gal(b1-4)GlcNAc(b1-3)Gal(b1-4)GlcNAc(b1-6)]Man(a1-6)[Gal(b1-4)GlcNAc(b1-3)Gal(b1-4)GlcNAc(b1-2)Man(a1-3)]Man(b1-4)GlcNAc(b1-4)GlcNAc
In short: as §1

[20] = biological target: Gal(b1-4)GlcNAc(b1-3)Gal(b1-4)GlcNAc(b1-3)Gal(b1-4)GlcNAc(b1-3)Gal(b1-4)GlcNAc(b1-2)Man(a1-3)[Gal(b1-4)GlcNAc(b1-3)Gal(b1-4)GlcNAc(b1-3)Gal(b1-4)GlcNAc(b1-3)Gal(b1-4)GlcNAc(b1-2)Man(a1-6)]Man(b1-4)GlcNAc(b1-4)[Fuc(a1-6)]GlcNAc
In short: as §1

[21] = biological target: Gal(b1-4)GlcNAc(b1-3)[GlcNAc(b1-6)]Gal(b1-4)GlcNAc
In short: as §1

[22] = biological target: Gal3S(b1-3)GlcNAc
In short: as §1

[23] = biological target: Gal3S(b1-4)[Fuc(a1-3)]Glc6S
In short: as §1

[24] = biological target: GalNAc6S(b1-4)GlcNAc
In short: as §1

[25] = biological target: GlcNAc(a1-4)Gal(b1-4)GlcNAc
In short: as §1

[26] = biological target: GlcNAc(b1-3)Man
In short: as §1

[27] = biological target: GlcNAc6S(b1-3)Gal(b1-4)GlcNAc
In short: as §1

[28] = biological target: Man(a1-2)Man(a1-3)[Man(a1-2)Man(a1-6)]Man(a1-6)[Man(a1-2)Man(a1-2)Man(a1-3)]Man
In short: as §1

[29] = biological target: Neu5Ac(a2-3)Gal(b1-3)GalNAc
In short: as §1

[30] = biological target: Neu5Ac(a2-3)Gal(b1-3)GalNAc(b1-3)Gal(a1-4)Gal(b1-4)Glc
In short: as §1

[31] = biological target: Neu5Ac(a2-3)Gal(b1-3)GlcNAc(b1-2)Man(a1-3)[Neu5Ac(a2-3)Gal(b1-3)GlcNAc(b1-2)Man(a1-6)]Man(b1-4)GlcNAc(b1-4)GlcNAc
In short: as §1

[32] = biological target: Neu5Ac(a2-3)Gal(b1-3)GlcNAc(b1-3)GalNAc
In short: as §1

[33] = biological target: Neu5Ac(a2-3)Gal(b1-4)GlcNAc(b1-2)Man
In short: as §1

[34] = biological target: Neu5Ac(a2-3)Gal(b1-4)GlcNAc(b1-2)[Neu5Ac(a2-3)Gal(b1-4)GlcNAc(b1-4)]Man(a1-3)[GlcNAc(b1-4)][Neu5Ac(a2-3)Gal(b1-4)GlcNAc(b1-4)Man(a1-6)]Man(b1-4)GlcNAc(b1-4)GlcNAc
In short: as §1

[35] = biological target: Neu5Ac(a2-3)Gal(b1-4)GlcNAc(b1-3)Gal(b1-4)GlcNAc(b1-3)[Neu5Ac(a2-3)Gal(b1-4)GlcNAc(b1-3)Gal(b1-4)GlcNAc(b1-6)]GalNAc
In short: as §1

[36] = biological target: Neu5Ac(a2-3)Gal(b1-4)[Fuc(a1-3)]GlcNAc(b1-3)GalNAc
In short: as §1

[37] = biological target: Neu5Ac(a2-3)Gal6S(b1-4)GlcNAc
In short: as §1

[38] = biological target: Neu5Ac(a2-6)Gal(b1-4)GlcNAc(b1-2)Man(a1-3)Man(b1-4)GlcNAc(b1-4)GlcNAc
In short: as §1

[39] = biological target: Neu5Ac(a2-6)Gal(b1-4)GlcNAc(b1-3)Gal(b1-3)GlcNAc
In short: as §1

[40] = biological target: Neu5Ac(a2-6)GlcNAc(b1-4)GlcNAc(b1-4)GlcNAc
In short: as §1

[41] = biological target: Neu5Gc(a2-3)Gal(b1-4)GlcNAc
In short: as §1

[42] = biological target: Neu5Gc(a2-3)Gal(b1-3)GlcNAc
In short: as §1

B1: PfulAvr4 2 (Pseudocercospora fuligena) (protein)
chain: HHHHHHDYKDDDDKAKPIKPFACPPKDFTTTKCQGPVDCLYANPLSCLGYIQCVCDDDACSTATPYAKSCPTGLAWVEKLKRCDGIKKSACPKKMYEGS
Q: Which “glycan array binding signal (z-score)” value [1] does the source give for B1 here?
A: The value was 0.285.

Q: And the “glycan array binding signal (z-score)” value [2]?
A: The value was 2.88.

Q: What about the “glycan array binding signal (z-score)” value [3] of the same binder?
A: Its value is 4.77.

Q: And the “glycan array binding signal (z-score)” value [4]?
A: The value was -0.355.

Q: What about the “glycan array binding signal (z-score)” value [5] of the same binder?
A: Its value is -0.291.

Q: And the “glycan array binding signal (z-score)” value [6]?
A: Its value is -0.178.

Q: And the “glycan array binding signal (z-score)” value [7]?
A: The value was 3.28.

Q: What about the “glycan array binding signal (z-score)” value [8] of the same binder?
A: The value was 1.43.

Q: What about the “glycan array binding signal (z-score)” value [9] of the same binder?
A: Its value is -0.279.

Q: What about the “glycan array binding signal (z-score)” value [10] of the same binder?
A: The value was 8.86.

Q: What about the “glycan array binding signal (z-score)” value [11] of the same binder?
A: The value was -0.063.

Q: And the “glycan array binding signal (z-score)” value [12]?
A: The value was 0.144.

Q: And the “glycan array binding signal (z-score)” value [13]?
A: Its value is -0.311.

Q: What about the “glycan array binding signal (z-score)” value [14] of the same binder?
A: Its value is -0.218.

Q: And the “glycan array binding signal (z-score)” value [15]?
A: The value was -0.331.

Q: What about the “glycan array binding signal (z-score)” value [16] of the same binder?
A: Its value is -0.216.

Q: What about the “glycan array binding signal (z-score)” value [17] of the same binder?
A: The value was 9.66.

Q: What about the “glycan array binding signal (z-score)” value [18] of the same binder?
A: The value was -0.113.

Q: And the “glycan array binding signal (z-score)” value [19]?
A: The value was 4.76.

Q: What about the “glycan array binding signal (z-score)” value [20] of the same binder?
A: Its value is -0.233.

Q: And the “glycan array binding signal (z-score)” value [21]?
A: Its value is 5.97.

Q: And the “glycan array binding signal (z-score)” value [22]?
A: Its value is -0.314.

Q: What about the “glycan array binding signal (z-score)” value [23] of the same binder?
A: The value was -0.272.

Q: What about the “glycan array binding signal (z-score)” value [24] of the same binder?
A: The value was -0.276.

Q: What about the “glycan array binding signal (z-score)” value [25] of the same binder?
A: The value was -0.432.

Q: What about the “glycan array binding signal (z-score)” value [26] of the same binder?
A: The value was 4.99.

Q: What about the “glycan array binding signal (z-score)” value [27] of the same binder?
A: Its value is -0.273.

Q: What about the “glycan array binding signal (z-score)” value [28] of the same binder?
A: Its value is -0.359.

Q: What about the “glycan array binding signal (z-score)” value [29] of the same binder?
A: The value was -0.292.

Q: What about the “glycan array binding signal (z-score)” value [30] of the same binder?
A: Its value is -0.326.

Q: What about the “glycan array binding signal (z-score)” value [31] of the same binder?
A: Its value is 7.16.

Q: And the “glycan array binding signal (z-score)” value [32]?
A: The value was -0.01.

Q: What about the “glycan array binding signal (z-score)” value [33] of the same binder?
A: Its value is 5.08.

Q: And the “glycan array binding signal (z-score)” value [34]?
A: Its value is -0.253.

Q: What about the “glycan array binding signal (z-score)” value [35] of the same binder?
A: The value was -0.158.

Q: What about the “glycan array binding signal (z-score)” value [36] of the same binder?
A: Its value is 0.545.

Q: What about the “glycan array binding signal (z-score)” value [37] of the same binder?
A: The value was -0.482.

Q: And the “glycan array binding signal (z-score)” value [38]?
A: Its value is -0.224.

Q: And the “glycan array binding signal (z-score)” value [39]?
A: The value was -0.344.

Q: And the “glycan array binding signal (z-score)” value [40]?
A: Its value is 3.75.

Q: And the “glycan array binding signal (z-score)” value [41]?
A: The value was -0.214.

B2: Eap (Staphylococcus aureus), A0A7L5PYT7 (protein)
chain: MKFKSLITTTLALGVLASTGANFNNNEAAAAAKPLDKSSSSLHHGYSKVHVPYAITVNGTSQNILSSLTFNKNQNISYKDLEDRVKSVLKSDRGISDIDLRLSKQAKYTVYFKNGTKKVIDLKAGIYTADLINTSEIKAININVDTKKQVEDKKKDKANYQVPYTITVNGTSQNILSNLTFNKNQNISYKDLEDKVKSVLESNRGITDVDLRLSKQAKYTVNFKNGTKKVIDLKSGIYTANLINSSDIKSININVDTKKHIENKAKRNYQVPYSINLNGTSTNILSNLSFSNKPWTNYKNLTSQIKSVLKHDRGISEQDLKYAKKAYYTVYFKNGGKRILQLNSKNYTANLVHAKDVKRIEITVKTGTKAKADRYVPYTIAVNGTSTPILSDLKFTGDPRVGYKDISKKVKSVLKHDRGIGERELKYAKKATYTVHFKNGTKKVININSNISQLNLLYVQDIKKIDIDVKTGTKAKADSYVPYTIAVNGTSTPILSKLKISNKQLISYKYLNDKVKSVLKSERGISDLDLKFAKQAKYTVYFKNGKKQVVNLKSDIFTPNLFSAKDIKKIDIDVKQYTKSKKNK
Q: Which “glycan array binding signal (z-score)” value [42] does the source give for B2 here?
A: Its value is -0.196.
